Calls of active or inactive are those of the source.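 Rule for the calls, unless noted: active = calcium signal rise more than 3 SD above the low-dose agonist control mean, in both duplicate plates and the primary screen; inactive = the rest.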
Experiment: nonspecific calcium rise without TRPC4 – cell-based, HEK293 mu-opioid receptor line, counter-screen for TRPC4 activator project, confirmation (AID 449723;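 active = hit in primary screen, with calcium signal over 5 SD above buffer well mean in both duplicates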;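 note: counter screen cells carry the mu-opioid receptor alone and lack TRPC4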)
Details: HEK293 mu-opioid cells, Fluo-4 calcium fluorescence, at 10 µM; active compounds read high
In the case of Cc1nnc(Sc2cc(NCCCO)c([N+](=O)[O-])c3nonc23)s1, the outcome is reported as “inactive”. With CCOC(=O)C1=NNC(C(=O)c2ccc(Cl)cc2)C1c1ccc(OC)cc1 (stereo unspecified) the outcome was “inactive”. With CN1CCN(NC(=O)Nc2cc(Cl)cc(Cl)c2)CC1 the outcome was “inactive”. With Cc1ccc(C[n+]2cccc(-c3ccccc3)c2)c(C)c1 the outcome was “inactive”. In the case of Cc1ccc(C(=O)C[n+]2cccc3cc(C)ccc32)cc1, the outcome is reported as “inactive”. For COc1ccc(OC)c(NC(=O)COC(=O)Cc2ccc(-c3ccccc3)cc2)c1, the outcome was “inactive”. For CC(C)c1ccc(C(C)NCCS(=O)(=O)c2ccc(Br)cc2)cc1 (stereo unspecified), the outcome was “inactive”. For Cc1ccc(C)c(N(CC(=O)NC2CCCC2)C(=O)c2csnn2)c1, the outcome was “inactive”. With Cc1ccc(-n2c(N)cc(=O)nc2SCC(=O)N2CCN(c3ccccc3)CC2)cc1 the outcome was “inactive”. For N=c1c(C(=O)NCC2CCCO2)cc2c(=O)n3ccccc3nc2n1Cc1ccc(Cl)cc1 (stereo unspecified), the outcome was “inactive”. In the case of CN(CCNC(=O)c1ccc(/C=N/O)nc1)Cc1ccccc1, the outcome is reported as “inactive”. In the case of CCOC(=O)C1=C(CNCCc2ccc(Cl)cc2)NC(=O)NC1c1cccc([N+](=O)[O-])c1 (stereo unspecified), the outcome is reported as “inactive”. For O=C(NCC(c1ccco1)N1CCc2ccccc2C1)c1ccc(F)cc1 (stereo unspecified), the outcome was “inactive”. In the case of CCCc1c(-c2ccc(O)cc2)nn(-c2ccc(O)cc2)c1-c1ccc(O)cc1, the outcome is reported as “inactive”. With Cc1ccc(-c2c(C(=O)N/N=C/c3ccc(OC(C)C)cc3)nnn2-c2nonc2N)cc1 the outcome was “inactive”. For CCOC(=O)CSc1nc2ccccc2c(=O)n1C1CCCC1, the outcome was “inactive”. With CCN1C(=O)/C(=C/C=C2\N(CC)c3cc(S(=O)(=O)N(C)C)ccc3N2c2ccccc2)SC1=S the outcome was “inactive”. With CCCCn1c(N)c(N(CCOC)C(=O)c2ccc(-c3ccc(C(C)=O)cc3)o2)c(=O)[nH]c1=O the outcome was “inactive”. For CC(C)CN(C(=O)C1CC1)c1c(N)n(Cc2ccccc2)c(=O)[nH]c1=O, the outcome was “inactive”. With CCOC(=O)CC(NS(=O)(=O)c1ccc(OC)c(C)c1)c1cccc([N+](=O)[O-])c1 (stereo unspecified) the outcome was “inactive”. With Clc1ccc2nc(CN3CCCc4ccccc43)cn2c1 the outcome was “inactive”. With Cc1cc(Cl)ccc1OC(C)C(=O)Nc1ccccc1N1CCOCC1 (stereo unspecified) the outcome was “inactive”.

Experiment: nonspecific potentiation of DAMGO calcium response – cell-based, HEK293 mu-opioid receptor line, counter-screen for TRPC4 allosteric potentiator project, confirmation (AID 449724);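 note: HEK293 cells carrying mu-opioid receptor only with no TRPC4 channel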
Details: HEK293 mu-opioid receptor cells, Fluo-4 calcium flux, at 10 µM, compound added before EC20 DAMGO stimulus; active compounds read high
For CCN1CCN(c2ccc(S(=O)(=O)N3CCCCC3)cc2NC(=O)c2cccc(OC(F)F)c2)CC1, the outcome was “inactive”. For Fc1ccc(CN2C3=NCCCN3c3ccccc32)cc1, the outcome was “inactive”. With COc1ccc(-n2cc(CNCc3cnc4ccccn34)c(-c3cccc(F)c3)n2)cc1 the outcome was “inactive”. In the case of N=c1c(C(=O)NCc2ccc(F)cc2)cc2c(=O)n3ccccc3nc2n1Cc1ccco1, the outcome is reported as “inactive”. In the case of O=C1CC2(CCN(S(=O)(=O)c3ccccc3F)CC2)Oc2ccccc21, the outcome is reported as “inactive”. In the case of O=C1Cc2ccccc2Sc2c(OCCN3CCCCC3)cccc21, the outcome is reported as “inactive”. In the case of C/C(CC(=O)NCc1ccc(Cl)cc1)=N\NC(=O)COc1ccc(C)cc1Br, the outcome is reported as “inactive”. For CCCCNc1c(-c2ccc(SC(C)CC)c(OC)c2)nc2ccc(C)cn12 (stereo unspecified), the outcome was “inactive”. With CCOC(=O)C1NN=C(C(=O)c2ccccc2)C1c1ccc(Cl)cc1 (stereo unspecified) the outcome was “inactive”. In the case of O=[N+]([O-])c1ccc(N2CCN(CCOc3nonc3-c3ccccc3)CC2)c(Cl)c1, the outcome is reported as “inactive”. With COc1ccc(-c2cc(C(=O)N3CC(C)CC(C)C3)c3ccccc3n2)cc1 (stereo unspecified) the outcome was “inactive”. For COC(=O)c1cc(N2CCN(C)CC2)nc2ccccc12, the outcome was “inactive”. With COc1cc(C2c3c(-c4ccccc4)n[nH]c3C(=O)N2c2ccccc2)ccc1O (stereo unspecified) the outcome was “inactive”. For O=C(c1ccccc1)c1coc2ccc(O)c(CN3CCOCC3)c12, the outcome was “inactive”. In the case of CN(C)S(=O)(=O)c1cccc(COC(=O)c2ccc(Cl)cc2O)c1, the outcome is reported as “inactive”. In the case of CCOC(=O)C1=C(C)N(c2ccccc2)C(=O)NC1c1cccc([N+](=O)[O-])c1 (stereo unspecified), the outcome is reported as “inactive”. With Cc1cc(=O)oc2cc(NC(=S)NCc3ccccn3)ccc12 the outcome was “inactive”. With Cc1nnc(Sc2cc(NCCCO)c([N+](=O)[O-])c3nonc23)s1 the outcome was “inactive”. In the case of CCOC(=O)C1=NNC(C(=O)c2ccc(Cl)cc2)C1c1ccc(OC)cc1 (stereo unspecified), the outcome is reported as “inactive”. For CN1CCN(NC(=O)Nc2cc(Cl)cc(Cl)c2)CC1, the outcome was “inactive”. In the case of Cc1ccc(C[n+]2cccc(-c3ccccc3)c2)c(C)c1, the outcome is reported as “inactive”. For Cc1ccc(C(=O)C[n+]2cccc3cc(C)ccc32)cc1, the outcome was “inactive”. For COc1ccc(OC)c(NC(=O)COC(=O)Cc2ccc(-c3ccccc3)cc2)c1, the outcome was “inactive”. With CC(C)c1ccc(C(C)NCCS(=O)(=O)c2ccc(Br)cc2)cc1 (stereo unspecified) the outcome was “inactive”. For Cc1ccc(C)c(N(CC(=O)NC2CCCC2)C(=O)c2csnn2)c1, the outcome was “inactive”. For Cc1ccc(-n2c(N)cc(=O)nc2SCC(=O)N2CCN(c3ccccc3)CC2)cc1, the outcome was “inactive”. For N=c1c(C(=O)NCC2CCCO2)cc2c(=O)n3ccccc3nc2n1Cc1ccc(Cl)cc1 (stereo unspecified), the outcome was “inactive”. With CN(CCNC(=O)c1ccc(/C=N/O)nc1)Cc1ccccc1 the outcome was “inactive”. With CCOC(=O)C1=C(CNCCc2ccc(Cl)cc2)NC(=O)NC1c1cccc([N+](=O)[O-])c1 (stereo unspecified) the outcome was “inactive”. For O=C(NCC(c1ccco1)N1CCc2ccccc2C1)c1ccc(F)cc1 (stereo unspecified), the outcome was “inactive”. For CCCc1c(-c2ccc(O)cc2)nn(-c2ccc(O)cc2)c1-c1ccc(O)cc1, the outcome was “inactive”. In the case of Cc1ccc(-c2c(C(=O)N/N=C/c3ccc(OC(C)C)cc3)nnn2-c2nonc2N)cc1, the outcome is reported as “inactive”. With CCOC(=O)CSc1nc2ccccc2c(=O)n1C1CCCC1 the outcome was “inactive”. For CCN1C(=O)/C(=C/C=C2\N(CC)c3cc(S(=O)(=O)N(C)C)ccc3N2c2ccccc2)SC1=S, the activation was 996% (active). For CCCCn1c(N)c(N(CCOC)C(=O)c2ccc(-c3ccc(C(C)=O)cc3)o2)c(=O)[nH]c1=O, the outcome was “inactive”. In the case of CC(C)CN(C(=O)C1CC1)c1c(N)n(Cc2ccccc2)c(=O)[nH]c1=O, the outcome is reported as “inactive”. With CCOC(=O)CC(NS(=O)(=O)c1ccc(OC)c(C)c1)c1cccc([N+](=O)[O-])c1 (stereo unspecified) the outcome was “inactive”. For Clc1ccc2nc(CN3CCCc4ccccc43)cn2c1, the outcome was “inactive”. For Cc1cc(Cl)ccc1OC(C)C(=O)Nc1ccccc1N1CCOCC1 (stereo unspecified), the activation was 1140% (active).
